# Assay results reported in PubChem BioAssay (NCI).
# About 79,000 compounds went through this panel and 15% of them were active in at least one assay; those are over-represented in the sample as a whole. A number with no mark means an inactive call. Calls of active or inactive are those of the source. Cut-off read from the data, not from the text of the source: active = growth inhibition above about 70%; inactive = the rest.
# Columns and labels:
# [1] = NCI Yeast Anticancer Drug Screen. Data for the rad50 strain (AID 155);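 note: 0% = growth of vehicle-only cultures of the same strain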; conditions: S. cerevisiae rad50 strain growth inhibition, hits give high values
# In short: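 A DNA repair-deficient yeast mutant serves as the test organism; compound-induced growth inhibition is calculated against vehicle-treated cells.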
# [2] = NCI Yeast Anticancer Drug Screen. Data for the mec2-1 strain (AID 157); conditions: S. cerevisiae mec2-1 strain, hits give high values
# In short: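 Mutant yeast (mec2-1) grown with compound; growth inhibition relative to vehicle control reported.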
# [3] = NCI Yeast Anticancer Drug Screen. Data for the sgs1 mgt1 strain (AID 161);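 note: 0% = growth of cultures given vehicle only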; conditions: S. cerevisiae sgs1 mgt1 strain, hits give high values
# In short: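 This yeast growth screen uses a strain with defined DNA-repair lesions; compound-treated growth is compared with vehicle-treated growth.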
# [4] = NCI Yeast Anticancer Drug Screen. Data for the cln2 rad14 strain (AID 165);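 note: 0% = growth equal to vehicle treated cultures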; conditions: S. cerevisiae cln2 rad14 strain, hits give high values
# In short: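 Readout is yeast growth inhibition versus vehicle-treated controls, using a strain with cln2 and rad14 alterations exposed to compound.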
# [5] = NCI Yeast Anticancer Drug Screen. Data for the bub3 strain (AID 167); conditions: S. cerevisiae bub3 mutant strain, hits give high values
# In short: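 Inhibition values come from growth of compound-treated mutant yeast normalised to vehicle-treated controls.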
# [6] = NCI Yeast Anticancer Drug Screen. Data for the mlh1 rad18 strain (AID 175); conditions: S. cerevisiae mlh1 rad18 strain growth inhibition, hits give high values
# In short: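 Genetically defined yeast (DNA repair-deficient) exposed to compounds; growth inhibition determined relative to vehicle.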
# [7] = at 5.0 µM (retest, dose inferred, filed as 0.5)
# [8] = at 50.0 µM (retest, dose inferred, filed as 5.0)
Structure (SMILES),"growth inhibition [1, 7]","growth inhibition [1, 8]",growth inhibition ([1]; at 50.0 µM),"growth inhibition [2, 7]","growth inhibition [2, 8]",growth inhibition ([2]; at 50.0 µM),"growth inhibition [3, 7]","growth inhibition [3, 8]",growth inhibition ([3]; at 50.0 µM),"growth inhibition [4, 7]","growth inhibition [4, 8]",growth inhibition ([4]; at 50.0 µM),"growth inhibition [5, 7]","growth inhibition [5, 8]",growth inhibition ([5]; at 50.0 µM),"growth inhibition [6, 7]","growth inhibition [6, 8]",growth inhibition ([6]; at 50.0 µM)
Cc1cc(CC(O)(C(F)(F)F)C(F)(F)F)cc(CC(O)(C(F)(F)F)C(F)(F)F)n1,12%,99% (active),99.2% (active),5%,98% (active),98.5% (active),-3%,98% (active),98.2% (active),9%,98% (active),98% (active),-16%,99% (active),99.2% (active),6%,99% (active),99% (active)
C=CC[C@]1(C(C)Cc2ccc(OC)c(OC)c2)C[C@@H](OC)C=CC1=O (some centres not stated),-7%,89% (active),88% (active),8%,89% (active),93% (active),0%,85% (active),88.8% (active),13%,86% (active),88.5% (active),7%,92% (active),89.5% (active),-1%,92% (active),96% (active)
CCOC(=O)C(NS(=O)(=O)c1ccccc1)(C(F)(F)F)P(=O)(OCC(C)C)OCC(C)C (configuration not stated),4%,-2%,98.5% (active),8%,-2%,96.1% (active),-7%,-3%,96.2% (active),2%,13%,97.3% (active),4%,0%,96.2% (active),0%,17%,98% (active)
CCOC(=O)CN1C(=O)S/C(=C/c2ccc([N+](=O)[O-])o2)C1=O,9%,93% (active),77.2% (active),3%,94% (active),76% (active),12%,98% (active),91.3% (active),-3%,89% (active),56.3%,3%,96% (active),86% (active),21%,96% (active),87.1% (active)
CC(CO)(CO)N=Cc1cc(I)cc(I)c1O,91% (active),100% (active),99.6% (active),97% (active),100% (active),99.6% (active),86% (active),99% (active),99.7% (active),87% (active),99% (active),99.4% (active),86% (active),100% (active),99.5% (active),98% (active),100% (active),99.6% (active)
COc1cccc2c1C(=O)c1c(O)c3c(c(O)c1C2=O)C[C@@](O)(/C(C)=N/NC(N)=S)C[C@@H]3OC1CC(N)C(O)C(C)O1 (some centres not stated),27%,91% (active),95.5% (active),8%,58%,94.7% (active),3%,56%,96.3% (active),4%,38%,82.8% (active),4%,60%,95.3% (active),8%,75% (active),95.7% (active)
CCCOCCC#N,8%,-2%,-11.6%,5%,0%,7.45%,-6%,1%,-8.1%,5%,-2%,40.9%,7%,13%,-1.65%,7%,-1%,-17.9%
O=C(O)c1ccc(CSc2ccc(Cl)cc2)cc1,-4%,0%,52%,-2%,19%,10.4%,11%,36%,51.3%,-7%,-15%,36.7%,-6%,39%,18.7%,0%,17%,71.3% (active)
CC(=O)Oc1c2c(c(C)c3ccccc13)C(=O)c1cccnc1C2=O,6%,4%,98.4% (active),6%,5%,98.8% (active),5%,6%,98.7% (active),10%,0%,97.8% (active),4%,-1%,98.2% (active),3%,2%,98.6% (active)
CCCCP(CCCC)(CCCC)=C(C(=O)OC)C(C(=O)OC)=C1SC(C(=O)OC)=C(C(=O)OC)S1,18%,39%,-4.9%,4%,16%,10.3%,63%,26%,-9.3%,47%,38%,13.1%,79% (active),47%,-7.6%,23%,51%,4.8%
O=C(/C=C/c1ccc(O)cc1)c1cc(Cl)ccc1O,10%,96% (active),95.7% (active),6%,97% (active),95.7% (active),36%,97% (active),92.4% (active),-4%,97% (active),94.2% (active),4%,97% (active),96.5% (active),7%,96% (active),93.3% (active)
Cc1c2cc[n+](C)cc2c(C)c2c1[nH]c1ccc(Cl)cc12,43%,97% (active),90.2% (active),28%,99% (active),92.4% (active),48%,99% (active),93% (active),35%,98% (active),92.1% (active),42%,99% (active),91.6% (active),51%,99% (active),91% (active)
Cc1cc(Cc2ccccc2Cl)ccc1O,-3%,99% (active),99.2% (active),-9%,100% (active),99.6% (active),-3%,99% (active),99.5% (active),-17%,99% (active),99% (active),-6%,98% (active),99.4% (active),-4%,100% (active),95.5% (active)
C=C1CC(O)C2C(C[Se]c3ccccc3)C(=O)O[C@@H]2C2C(=C)[C@@H](O)CC12 (some centres not stated),-3%,27%,46.4%,1%,36%,52.1%,0%,43%,29.6%,-5%,5%,-13.3%,-9%,11%,30.2%,-2%,30%,70.7% (active)
